Bioassay records: PubChem BioAssay, several laboratories
The list is not random: actives were taken first. Their share in the collection is about 3.4%.
PG9 binder = binds the HIV-1 gp120 antibody PG9; TR-FRET gp120-PG9 antibody binding; inhibition, % at 6.7 µM; actives 0.43% (n = 360,000); in the data active = inhibition above about 8.5%
AI-2 QS mod = modulators of Vibrio harveyi AI-2 quorum sensing system; Vibrio harveyi JMH597 AI-2 luminescence/OD600 ratio, 9 h; stronger effect = lower value; strain lacks LuxN and CqsS sensors; 0 = neutral-control median; activity change, % at 7.5 µM; actives 0.4% (n = 300,000); AID 2094; in the data active = activity change below about -75%, passing the limit was not always enough;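 note: luminescence divided by OD600 gain over 9 h not by final OD600 alone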
GAA850 FXN act = increases GAA850 frataxin promoter reporter activity | HEK293 lucGAA850 FXN promoter luciferase reporter, 24 h; percent of 10 µM SAHA response | activation, % at 6 µM | actives 0.56% (n = 360,000);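 active = activation above the average of all compounds screened plus 3 SD, cutoff fixed separately per campaign, cut at about 7.5% in these data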;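 note: 0% = DMSO wells and 100% = 10 µM SAHA wells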
SMARCA2 act = increases SMARCA2 function in MMTV reporter cells | MG213 cells, MMTV-luciferase reporter, dexamethasone, overnight | activation, % at 9.1 µM | actives 1% (n = 370,000); in the data active = activation above about 7.8%;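 note: 0% = vehicle wells and 100% = reference activator wells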
HSF1 inhib = HSF1 inhibition; NIH3T3-HGL HSE-luciferase, MG132-induced, luminescence 8 h; stronger effect = lower value; activity change, negative = inhibition, % at 7.5 µM (by protocol); actives 0.77% (n = 300,000);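 active = more than half of replicate wells show activity change below -50%, luminescence cut by over half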;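 note: luciferase reports HSF-1 transcriptional activity via heat shock element; 0% = median of DMSO wells and -100% = zero luminescence signal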
HSP90 refold inh = blocks HSP90-mediated luciferase refolding in reticulocyte lysate; actives 0.91% (n = 290,000); AID 1789; Rabbit reticulocyte lysate, luciferase refolding luminescence, 3 h; inhibition, % at 5.6 µM;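 active = inhibition above the screen-wide mean plus 3 SD, computed separately per campaign, cut at about 16% in these data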;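 note: 0% = DMSO wells and 100% = 60 µM geldanamycin wells; inhibitors lower the luminescence because luciferase stays unfolded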
SMARCA2 conf = SMARCA2 activation, confirmation screen. activation, % at 9.1 µM. actives 30% (n = 3,500). MG213 cells, MMTV-luciferase with dexamethasone, luminescence, overnight; MG213 cells expressing E1A, Rb sequestered; DMSO wells 0%, reference activator 100%. shares compounds with SMARCA2 act. AID 652260;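 active = activation above its plate's cutoff, the mean activation of tested wells plus 3 SD, cut at about 7.9% in these data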
GAL4-VP16 Luc = counter-screen for SMARCA2 activators: GAL4-VP16 luciferase reporter activation; shares compounds with SMARCA2 act; HEK293 GAL4-VP16 pG5luc reporter, luciferase luminescence; scaled: DMSO wells 0%, SAHA wells 100%; activation, % at 9.1 µM; actives 41% (n = 3,500); AID 686939;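 active = activation above the solvent-only control well mean plus 3 SD, averaged across control plates, cut at about 5.2% in these data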
Active calls of the source: *; · = not tested or not shown.

SMILES	PG9 binder	AI-2 QS mod	GAA850 FXN act	SMARCA2 act	HSF1 inhib	HSP90 refold inh	SMARCA2 conf	GAL4-VP16 Luc
Cc1cccc2c1ncc1c(=O)n(-c3ccccc3)[nH]c12	-1.8	12.3	3.5	11.7*	18.1	-3.2	7.6	11.2*
CCN(CC)c1c(C)nc2ccc(C(=O)N3CCN(C(=O)c4ccco4)CC3)cn12	0.5	·	-0.3	9.4*	·	·	-1.3	-0.4
CS(=O)(=O)Nc1ccc(C2=NN(S(C)(=O)=O)C(c3ccc4c(c3)OCO4)C2)cc1 (configuration not stated)	0.3	10.4	5.8	10.1*	20.8	4.0	15.6*	6.6*
CC(NS(=O)(=O)c1cc2c3c(c1)CCN3C(=O)CC2)c1ccccc1 (configuration not stated)	-0.9	·	-2.3	0.8	·	·	·	·
CC(C)c1nc(SCC(=O)NC2CCCCC2)c2ccccc2n1	1.5	·	2.2	-1.8	5.9	0.3	·	·
Cc1cc(NC(=O)CSc2nc3c(sc4ccccc43)c(=O)n2CCCN2CCOCC2)n[nH]1	-2.1	18.1	-3.4	20.4*	41.2	1.6	35.5*	-0.8
CCCNc1ccc(C(=O)OCC)cc1[N+](=O)[O-]	0.6	20.7	7.0	9.3*	17.3	-4.0	8.4*	4.4
Cc1[nH]nc2c1C(c1ccc(Br)cc1)N(Cc1ccccc1)C2=O (configuration not stated)	-3.0	·	·	0.2	·	·	·	·
O=C1c2cccc3cccc(c23)C(=O)N1c1cccnc1	-0.3	26.3	0.8	8.5*	2.7	2.5	-0.7	1.1
CCOC(=O)c1ccc2ncc(C(=O)OCC)c(NCCCN3CCOCC3)c2c1	0.1	12.2	-0.7	-3.4	11.0	2.3	·	·
Cc1ccc(C)c(NC(=O)c2cc(-c3cc(C)c(C)cc3O)n[nH]2)c1	-1.1	1.9	5.5	11.0*	-5.0	-3.1	4.2	5.9*
Cc1ccc(-c2cc(C#N)c3n(c2=O)CCC3)cc1	·	·	·	-1.4	·	·	·	·
COC(=O)[C@]12C[C@H](CC(=O)NCCCCc3ccccc3)C(=O)N(Cc3ccc4c(c3)OCO4)C1=C[C@H](C(C)C)O[C@@H]2C1CC1	·	·	·	-1.5	·	·	·	·
Cc1cc(C)c(C)c(SCC(=O)Nc2oc(C)c3c(C)n[nH]c(=O)c23)c1C	1.3	19.6	1.9	-1.2	1.5	·	·	·
O=[N+]([O-])c1ccccc1N/N=C/c1cc2ccccc2nc1Cl	-1.6	18.8	0.9	8.2*	14.5	-0.4	11.0*	5.3*
CCN(CC)c1ccc2cc(C(=O)c3cccs3)c(=O)oc2c1	-2.2	·	·	8.3*	·	·	9.5*	1.3
CCc1ccc(/C=C2\Oc3ccc(C(=O)OC)cc3C2=O)cc1	-2.9	8.6	1.3	10.1*	4.1	-5.3	3.2	6.5*
CCOc1cccc(N)c1	·	·	0.3	·	·	·	·	·
Cc1occc1C(=O)N/N=C/C1=C(N2CCOCC2)C(=C\c2ccc(Cl)cc2Cl)/CC1	-2.0	18.3	2.5	12.5*	5.9	-1.8	1.9	0.5
CC(=O)Nc1cc2nn(-c3ccccc3)nc2cc1Cl	0.3	9.5	5.2	2.0	32.3	-0.1	·	·
CCS(=O)(=O)N1CCc2nc(-c3ccccc3)sc2C1	1.5	18.4	5.3	8.1*	30.5	11.1	7.5	10.6*
O=C(Nc1ccc(F)cc1)c1ccc2[nH]c(=O)c(=O)[nH]c2c1	-3.6	16.9	-0.3	8.5*	-4.0	-1.5	0.3	0.5
CCCn1c(-c2nonc2N)nc2ccccc21	-0.9	6.8	-2.1	-1.6	-23.3	-0.9	·	·
COC(=O)C1CCCN(C(=O)C2CCN(S(=O)(=O)c3cccs3)CC2)C1 (configuration not stated)	·	·	·	3.5	·	·	·	·
O=C(CSc1nnnn1-c1ccccc1)Nc1ccccc1	-2.0	9.0	1.2	-0.8	-0.9	0.2	·	·
SMILES	PG9 binder	AI-2 QS mod	GAA850 FXN act	SMARCA2 act	HSF1 inhib	HSP90 refold inh	SMARCA2 conf	GAL4-VP16 Luc
COc1ccc(-c2cc(NC=O)c3ncc(-c4ccc(OC)c(OC)c4)n3c2)c(OC)c1	-0.7	·	-0.2	11.3*	·	·	17.4*	11.4*
O=C1NC(c2ccccc2Cl)=N/C1=C/c1ccco1	-4.3	2.6	6.2	18.4*	-2.6	-1.5	9.7*	8.1*
CC(C)(C)N1C(=O)c2ccccc2NC(=O)N1Cc1ccccc1	-1.2	14.4	-0.4	4.3	5.3	-0.1	·	·
CCOC(=O)c1cnc2c(ccc3ccccc32)c1NCCCN(C)C	-1.3	-1.4	2.7	19.4*	13.8	-3.4	40.0*	8.1*
CC(/C=N\NC(=O)CSc1nnc(-c2ccc(Br)cc2)n1-c1ccccc1)=C\c1ccco1	·	·	·	-4.2	·	·	·	·
CCN(CC)CCOc1ccc2c(c1)C(=NO)c1cc(OCCN(CC)CC)ccc1-2	-0.5	32.6	1.1	23.4*	-6.5	6.2	75.8*	0.0
COc1ccccc1N1CCN(S(=O)(=O)c2ccc3c(c2)n(C)c(=O)c(=O)n3C)CC1	·	·	·	6.5	·	·	·	·
O=C1Nc2ccccc2N(C(=O)c2c(F)cccc2F)C1c1nc2ccccc2[nH]1 (configuration not stated)	-1.4	·	·	10.4*	·	·	3.9	10.1*
O=C(O)c1cn(C2CCCCC2)c2ccccc2c1=O	-2.2	12.0	1.2	17.4*	-4.4	3.0	-0.7	0.2
COc1cccc(-c2cc(NC=O)c3ncc(-c4ccc(OC)c(OC)c4)n3c2)c1	-0.7	·	-2.5	12.0*	·	·	10.8*	4.8
CCCCN(C)CCCNC(=O)c1cc(=O)[nH]c2ccc(S(=O)(=O)N3CCCCC3C)cc12 (configuration not stated)	-0.6	15.4	-1.3	8.2*	3.7	-3.0	0.0	0.6
O=C(Cn1cnc2ccccc21)c1ccccc1	-1.1	19.2	0.2	0.6	-0.6	-1.1	·	·
C[C@@H]1C=CCCO[C@]12C(=O)N(Cc1ccc(Br)cc1)c1cccc(Br)c12	-0.9	·	·	-4.2	·	·	·	·
